# Measurements taken from publication PMC9911399, “Two distinct binding modes provide the RNA-binding protein RbFox with extraordinary sequence specificity”.
# Residue numbers refer to the chain shown, from its start. The full ranking holds about 16,000 sequences; the median of “ka relative to ugcaugu” is about 0.0091, and the highest 2% start at about 0.032. Only a selection was taken, and the highest values are over-represented in it overall.
# T1: RBFOX1 RRM (Homo sapiens, UniProt Q9NWB1 109-208)
# T1 sequence: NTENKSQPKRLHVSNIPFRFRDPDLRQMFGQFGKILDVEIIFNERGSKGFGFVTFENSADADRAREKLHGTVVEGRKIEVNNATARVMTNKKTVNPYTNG
# B1: UGAGGUG (DNA:RNA)
# RNA: GGGAGACCGGAAUUCAGAUUGUCCUGAGGUGUUAAAUCCCGUCGUAGCCACCA
# DNA 1: CAATCTGAATTCCGGTCTCCC
# DNA 2: TGGTGGCTACGACGGGATT
# B2: UCCGUAG (DNA:RNA)
# RNA: B1 RNA with G26C, A27C, G29U, U30A
# DNA 1: CAATCTGAATTCCGGTCTCCC
# DNA 2: TGGTGGCTACGACGGGATT
# B3: UGUAUGC (DNA:RNA)
# RNA: B1 RNA with A27U, G28A, G29U, U30G, G31C
# DNA 1: CAATCTGAATTCCGGTCTCCC
# DNA 2: TGGTGGCTACGACGGGATT
# B4: UGUAUUG (DNA:RNA)
# RNA: B1 RNA with A27U, G28A, G29U
# DNA 1: CAATCTGAATTCCGGTCTCCC
# DNA 2: TGGTGGCTACGACGGGATT
# B5: CGUAUGC (DNA:RNA)
# RNA: B1 RNA with U25C, A27U, G28A, G29U, U30G, G31C
# DNA 1: CAATCTGAATTCCGGTCTCCC
# DNA 2: TGGTGGCTACGACGGGATT
# B6: UUCUGCU (DNA:RNA)
# RNA: B1 RNA with G26U, A27C, G28U, U30C, G31U
# DNA 1: CAATCTGAATTCCGGTCTCCC
# DNA 2: TGGTGGCTACGACGGGATT
# B7: UGUAACC (DNA:RNA)
# RNA: B1 RNA with A27U, G28A, G29A, U30C, G31C
# DNA 1: CAATCTGAATTCCGGTCTCCC
# DNA 2: TGGTGGCTACGACGGGATT
# B8: AGGCGUG (DNA:RNA)
# RNA: B1 RNA with U25A, A27G, G28C
# DNA 1: CAATCTGAATTCCGGTCTCCC
# DNA 2: TGGTGGCTACGACGGGATT
# B9: ACCCAGU (DNA:RNA)
# RNA: GGGAGACCGGAAUUCAGAUUGUCCACCCAGUUUAAAUCCCGUCGUAGCCACCA
# DNA 1: CAATCTGAATTCCGGTCTCCC
# DNA 2: TGGTGGCTACGACGGGATT
# B10: GCACAUG (DNA:RNA)
# RNA: B9 RNA with A25G, C27A, G30U, U31G
# DNA 1: CAATCTGAATTCCGGTCTCCC
# DNA 2: TGGTGGCTACGACGGGATT
# B11: GCAUAUG (DNA:RNA)
# RNA: B1 RNA with U25G, G26C, G28U, G29A
# DNA 1: CAATCTGAATTCCGGTCTCCC
# DNA 2: TGGTGGCTACGACGGGATT
# B12: GCGCAUG (DNA:RNA)
# RNA: B9 RNA with A25G, C27G, G30U, U31G
# DNA 1: CAATCTGAATTCCGGTCTCCC
# DNA 2: TGGTGGCTACGACGGGATT
# B13: GCGCGCA (DNA:RNA)
# RNA: B9 RNA with A25G, C27G, A29G, G30C, U31A
# DNA 1: CAATCTGAATTCCGGTCTCCC
# DNA 2: TGGTGGCTACGACGGGATT
# B14: GUCCGUC (DNA:RNA)
# RNA: B9 RNA with A25G, C26U, A29G, G30U, U31C
# DNA 1: CAATCTGAATTCCGGTCTCCC
# DNA 2: TGGTGGCTACGACGGGATT
# B15: GCGCAUC (DNA:RNA)
# RNA: B9 RNA with A25G, C27G, G30U, U31C
# DNA 1: CAATCTGAATTCCGGTCTCCC
# DNA 2: TGGTGGCTACGACGGGATT
# B16: GCAUGUC (DNA:RNA)
# RNA: B1 RNA with U25G, G26C, G28U, G31C
# DNA 1: CAATCTGAATTCCGGTCTCCC
# DNA 2: TGGTGGCTACGACGGGATT
# B17: GCAUGUG (DNA:RNA)
# RNA: B1 RNA with U25G, G26C, G28U
# DNA 1: CAATCTGAATTCCGGTCTCCC
# DNA 2: TGGTGGCTACGACGGGATT
# B18: AUGUGUG (DNA:RNA)
# RNA: B1 RNA with U25A, G26U, A27G, G28U
# DNA 1: CAATCTGAATTCCGGTCTCCC
# DNA 2: TGGTGGCTACGACGGGATT
# B19: CAAUGUA (DNA:RNA)
# RNA: B1 RNA with U25C, G26A, G28U, G31A
# DNA 1: CAATCTGAATTCCGGTCTCCC
# DNA 2: TGGTGGCTACGACGGGATT
# B20: CUCAACC (DNA:RNA)
# RNA: B9 RNA with A25C, C26U, C28A, G30C, U31C
# DNA 1: CAATCTGAATTCCGGTCTCCC
# DNA 2: TGGTGGCTACGACGGGATT
# Molecular target: T1, RBFOX1 RRM
# Experiment: EMSA; HiTS-Eq, 1 nM pool, 10 min; buffer printed only for the single-RNA assays: 10 mM Tris pH 7.5, 150 mM NaCl, 3.4 mM EDTA, 0.001% NP-40, 30 C
# Conditions: tags: His6 N-terminal (pET28a); label: 5' 32P
# Method in brief: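 A pool of RNA with 7 randomized nucleotides, 5′-radiolabelled and with DNA-annealed flanks, was equilibrated at 1 nM for 10 min in 50 µL with purified RbFox RRM, wild type or mutant, across increasing protein concentrations. Free RNA was separated by 8% native PAGE, excised, reverse-transcribed, barcoded by PCR and sequenced. Relative association constants were obtained from read-count changes of each RNA species versus the control reaction and normalised to the cognate motif.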
row,Binder,binding signal
1,B1,0.0201 KA relative to UGCAUGU
2,B2,0.00757 KA relative to UGCAUGU
3,B3,0.0374 KA relative to UGCAUGU
4,B4,0.0262 KA relative to UGCAUGU
5,B5,0.014 KA relative to UGCAUGU
6,B6,0.0203 KA relative to UGCAUGU
7,B7,0.00753 KA relative to UGCAUGU
8,B8,0.0157 KA relative to UGCAUGU
9,B9,0.00233 KA relative to UGCAUGU
10,B10,0.0141 KA relative to UGCAUGU
11,B11,0.00982 KA relative to UGCAUGU
12,B12,0.843 KA relative to UGCAUGU
13,B13,0.0238 KA relative to UGCAUGU
14,B14,0.0149 KA relative to UGCAUGU
15,B15,0.0246 KA relative to UGCAUGU
16,B16,0.689 KA relative to UGCAUGU
17,B17,0.8 KA relative to UGCAUGU
18,B18,0.0208 KA relative to UGCAUGU
19,B19,0.00174 KA relative to UGCAUGU
20,B20,0.000946 KA relative to UGCAUGU
